From PubChem
Sampled rows, rich in hits. Any-hit rate of the full collection: about 7.1%.
SW480 rereplic = induces DNA re-replication in SW480 colon adenocarcinoma cells; SW480 DNA re-replication, Hoechst DNA content imaging, 48 h; Potency, µM (doses to about 46.1 µM), for inactives: at the highest dose re-replication activation, most hits filed as activators; 1.8% of 340,000 active; note: potency is the fitted concentration of half-maximal effect; % of control where 0% means no effect; nearly all actives have a fitted effect of over 55% in size
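Cells (250 per well) received 23 nL compound or DMSO by pin tool and were kept 48 hr at 37 C, 5% CO2. Nuclei were then stained with Hoechst for 40 min and scanned for DNA content.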
IL1B secr inh = inflammasome signaling inhibition, IL-1 beta readout. THP-1 LPS/ATP IL-1B secretion, AlphaLISA, 16 h; active compounds read low. activity change, % at 57.5 µM. 4.7% of 360,000 active. AID 743279; in the data active = activity change below about -50%; inconclusive = mostly about -30% to -49%; note: % is set by controls: 0 for no effect and ±100 for the full control effect
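Secreted IL-1B measured by AlphaLISA bead assay after 16 h compound exposure of THP-1 cells; compounds (final up to 57.5 uM) added 1 h before LPS (250 ng/mL) and ATP (1.25 mM) stimulation; lower signal means less secretion.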
MCF10A rerep = inducers of DNA re-replication in MCF 10A breast cells. MCF 10A DNA re-replication, Hoechst nuclear intensity, 48 h. Potency, µM (top dose mostly 46.1 µM), without a hit: at the highest dose activity, positive = re-replication, hits mostly activators. 2.9% of 350,000 active. AID 624296; note: potency is the fitted concentration of half-maximal effect; % of control where 0% means no effect; nearly all actives have a fitted effect of over 50% in size
PINK1 modulator = PINK1 expression modulation | AID 624263 | PINK1 immunofluorescence, high-content cytometry, 24 h | Potency, µM (doses to about 76.6 µM), for the others: at the highest dose activation (PINK1 increase), usual class: activators | 0.2% of 410,000 active; active = well fitted activation curve with a large enough effect; inconclusive = small, poorly fitted or top-dose-only effect; cell line not stated here; note: potency is the fitted concentration of half-maximal effect; % of control where 0% means no effect; nearly all actives have a fitted effect of over 65% in size
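A stable cell line was treated with compounds at 5 concentrations for 24 hours, with CCCP as control. PINK1 levels and mitochondrial localization were measured by immunofluorescence with mitochondrial, cell and nuclear markers after fixation, read by laser-scanning cytometry.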
ATXN viability = viability counter-screen for ATXN expression inhibitors; 0.49% of 400,000 active; Potency, µM (series often up to 56.7 µM), actives largely listed as cytotoxic; S2 cells (HEK-293 line with an ATXN2-luciferase reporter) viability, CellTiter-Fluor protease fluorescence, 24 h; note: potency is the fitted concentration of half-maximal effect; nearly all actives have a fitted effect of over 40% in size
ATXN2 expr inh = reduces ATXN2 reporter expression in HEK-293 cells. AID 1745845. 0.72% of 360,000 active. Potency, µM (doses to about 57 µM), for inactives: top-dose activity change, negative = inhibition, most hits filed as inhibitors. HEK-293 ATXN2-luciferase reporter, luminescence, 24 h; note: potency is the fitted concentration of half-maximal effect; % is set by controls: 0 for no effect and ±100 for the full control effect; nearly all actives have a fitted effect of over 55% in size
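ATXN2-luciferase reporter cells (luciferase flanked by upstream and downstream ATXN2 gene portions) were treated 24 h at 37 °C with compounds at up to 57 uM. SteadyGlo luminescence gave expression; GF-AFC fluorescence gave viability.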
Active calls of the source: *; i = inactive; ? = inconclusive; · = no result given; [ ] = remark or other dose. Unless noted, calls come from the whole dose curve; as a rule, active = well fitted curve in the direction sought with a large enough effect; inconclusive = small, poorly fitted or top-dose-only effect, or another doubt; inactive = no such curve, though single readings can be large; an effect the other way counts as inactive or inconclusive.

SMILES | SW480 rereplic | IL1B secr inh | MCF10A rerep | PINK1 modulator | ATXN viability | ATXN2 expr inh
O=C(N/N=C\c1ccc(COc2ccc([N+](=O)[O-])cc2)o1)c1cccc(Cl)c1 | 15.4% | -25.3 | 17.8% | 0.9% | i | -18.6%
CCOc1ccc(NC(=O)c2nc(S(=O)(=O)Cc3ccc(F)cc3)ncc2Cl)cc1 | · | · | · | 3.5% | · | ·
COc1ccc(OC)c(NC(=O)N2CCC3(CC2)Oc2ccccc2C(=O)N3Cc2ccccc2F)c1 | · | · | · | -0.7% | · | ·
CN(CCOc1ccccc1)CC(O)COc1ccccc1 (centres undefined) | 3.8% | -10.1 | -4.5% | 0.2% | i | -1.8%
CCC(Sc1nc2ccccc2c2nc(CCn3c(C)nc4ccccc43)nn12)C(=O)Nc1ccc(F)cc1 (centres undefined) | · | · | · | 3.3% | i | 1.6%
N=c1c(S(=O)(=O)c2ccc(Br)cc2)cc2c(=O)n3ccccc3nc2n1Cc1ccco1 | -2.0% | ? | ? | ? | · | ·
Cc1ccc(C2CC(c3ccccc3)=NN2c2ccc(S(N)(=O)=O)cc2)cc1 (centres undefined) | · | ? | · | 4.6% | i | -33.7%
CC(NC(=O)c1ccc2ccccc2n1)c1ccc(Br)cc1 (centres undefined) | ? | -10.7 | 23.1µM* | 0.6% | i | -5.3%
CNc1cnn(-c2ccccc2)c(=O)c1Cl | -3.0% | 3.6 | -52.3% | -1.1% | i | -1.0%
COc1cc(-c2nc(S(=O)(=O)c3ccc(C)cc3)c(N(C)C)o2)cc(OC)c1OC | 2.3% | -50.7* | ? | 2.9% | i | -4.6%
CCOC(=O)Cn1cc(C(=O)C2CC2)c2ccccc21 | -18.2% | 23.4 | 5.2% | -0.1% | i | 7.1%
CCOC(=O)c1ccc([N+](=O)[O-])c(CS(=O)(=O)c2ccc(Cl)cc2)c1 | -0.8% | 22.2 | 20.6µM* | 2.3% | i | ·
COC(=O)CCC(=O)NC(=S)Nc1ccc(S(=O)(=O)Nc2cc(OC)nc(OC)n2)cc1 | 2.59µM* | 36.5 | -4.1% | -2.4% | i | 1.1%
CC(=O)Nc1ccc(Cl)c(C(N)=O)c1 | -7.3% | 0.0 | -8.2% | 2.2%[38.3 µM] | i | 8.5%
Oc1c(CN2CCN(c3ccccn3)CC2)cc(Cl)c2cccnc12 | 7.31µM* | 0.8 | ? | -1.0% | i | ?
O=C(Cn1ncc2c3ccccc3n(Cc3ccccc3)c2c1=O)NCCc1ccc(Cl)cc1 | · | · | · | 9.8% | i | 13.8%
CN(C)/[N+]([O-])=N/Oc1ccc([N+](=O)[O-])cn1 | · | · | · | -0.8% | · | ·
Cc1ccc(S(=O)(=O)N2CCN(S(=O)(=O)c3ccc4c(c3)OCCCO4)CC2)cc1 | · | · | · | -0.4% | · | ·
CN(C)c1nc(Cl)nc(N(C#N)CCOc2ccccc2)n1 | ? | -85.7* | ? | 3.3% | i | -1.2%[11.3 µM]
CN(C)CCCNC(=O)c1cc2sc3ccccc3c2s1 | ? | -118.0* | 7.31µM* | 6.5% | · | -32.6%
CCOC(=O)c1c(C)[nH]c(C(=O)N/N=C/c2cc([N+](=O)[O-])ccc2O)c1C | 6.9% | 96.5 | -1.4% | 4.5% | ? | ?
Nc1cc(=O)[nH]c2c1CCC2 | · | · | · | 0.1% | · | ·
CC(C)=CCc1cc([C@@H]2COc3c(ccc4c3C=CC(C)(C)O4)C2)c(O)cc1O | 4.7% | -51.0* | 5.17µM* | -1.0% | · | ?
CC1CC(C)CN(CCOCCSc2ccc(Cl)cc2)C1 (centres undefined) | ? | ? | 16.4µM* | 5.0% | ? | ?
COc1c(C)cc(C(O)c2ncc(-c3ccc4ccccc4c3)[nH]2)cc1C (centres undefined) | · | 0.0 | · | ? | ? | 2.2%
SMILES | SW480 rereplic | IL1B secr inh | MCF10A rerep | PINK1 modulator | ATXN viability | ATXN2 expr inh
COc1cc2c3c(n(C)c(=O)c2cc1OC)-c1cc2c(cc1C3=O)OCO2 | ? | 10.0 | 8.3% | 1.6% | ? | ?
COc1ccc(NC(=O)c2cc3n(n2)C(C(F)(F)F)CC(c2ccco2)N3)cc1 (centres undefined) | 14.9% | ? | 22.5% | 6.1% | i | -7.4%
S=C1SCN(CC2CC2)CN1CC1CC1 | 5.8µM* | -24.3 | -0.8% | 3.0% | i | ?
CCn1c(=O)c2cc(C(=O)NC3CCC(C)CC3)sc2c2ccccc21 (centres undefined) | · | · | · | 5.1% | i | -5.3%
Cc1ccc2nc(-c3ccco3)c(CC(C)(C)C)n2c1 | · | 11.7 | · | 3.5% | 20µM* | ?
COC1=C(Nc2ccccc2)C(=O)c2ccccc2C1=O | ? | ? | 23.0% | 8.7% | ? | -18.7%
COc1ccccc1N1CCN(Cc2cc(Br)c(O)c3ncccc23)CC1 | 5.17µM* | 69.6 | ? | ? | ? | 3.77µM*
CC(C)c1ccc(-n2cccc2/C=C2/C(=N)N3C=CSC3=NC2=O)cc1 | ? | 0.7 | 23.1µM* | ? | i | -1.9%
O=C(N/N=C/c1cn[nH]c1-c1ccc(Cl)cc1)c1ccc([N+](=O)[O-])cc1 | 18.2% | 12.2 | -10.9% | 0.5% | i | -17.5%[11.3 µM]
O=C(Nc1nc2ccc(F)cc2s1)c1nc(S(=O)(=O)Cc2ccccc2)ncc1Cl | · | · | · | -0.2% | 14.1µM* | ?
CCC(CC)c1nnc(NC(=O)c2cccc(S(=O)(=O)N3CCc4ccccc43)c2)s1 | ? | 37.6 | 4.61µM* | 1.0%[38.3 µM] | i | -2.5%
C[C@H]1CN([C@@H](C)CO)C(=O)Cc2cc(NC(=O)CCC(F)(F)F)ccc2O[C@H]1CN(C)Cc1ccc(C(F)(F)F)cc1 | 0.9%[9.22 µM] | -68.7* | ? | -0.5% | · | ?
Cc1cccc2cc(CN(C(=S)NCC(C)C)C3CCCC3)c(=O)[nH]c12 | 1.5% | ? | 5.2% | 1.6% | ? | 5.1%
COC(=O)c1c(NC(=O)c2cccc(S(=O)(=O)N3CCN(C)CC3)c2)sc(C)c1C | ? | -76.8* | 20.6µM* | 1.5% | i | -19.0%
COc1cc(/C=C/c2cc[n+](C)cc2)ccc1OCC(=O)Nc1ccccc1 | 18.4µM* | -16.4 | 7.0% | -1.5% | i | 16.5%
O=C(CNc1cccc([N+](=O)[O-])c1)N/N=C/c1ccc([N+](=O)[O-])o1 | ? | -66.6* | ? | 3.8% | i | ?
COc1ccccc1C(=O)Nc1sc(Nc2ccccc2)nc1C(N)=O | · | · | · | 0.3% | · | ·
NC(=S)N/N=C/c1ccc(-c2cc(Cl)cc(Cl)c2)o1 | -2.7% | -18.0 | 13µM* | -2.3% | ? | -7.6%
